The source of these data is the supplement of paper PMC11732987, “Enantioselective OTUD7B fragment discovery through chemoproteomics screening and high-throughput optimisation” (Communications Chemistry, 2025).

What all share (assay): log2 ratio of Biotin-Ahx-Ub-VS probe labelling (fragment/DMSO); higher = less target engagement (more negative = stronger competition), active = hit call of the paper (q ≤ 0.05, log2 ratio ≤ -1)
What all share (settings): compound concentration: 200 uM; treatment time: 3 h

One assay has as its target T1, OTUD6B (UniProt Q8N6M0).
T1 sequence (whole entry): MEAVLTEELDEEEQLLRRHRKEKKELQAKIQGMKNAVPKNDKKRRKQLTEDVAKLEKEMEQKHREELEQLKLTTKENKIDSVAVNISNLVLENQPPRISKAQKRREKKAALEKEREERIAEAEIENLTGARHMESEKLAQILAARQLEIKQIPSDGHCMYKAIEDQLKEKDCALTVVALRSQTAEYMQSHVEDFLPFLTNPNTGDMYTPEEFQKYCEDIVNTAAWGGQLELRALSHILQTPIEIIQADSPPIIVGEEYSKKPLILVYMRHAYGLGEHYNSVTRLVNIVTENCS
In short, it runs like this:
(§1)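 HEK293T lysate, 495 µg per sample in Tris/CHAPS/IGEPAL buffer with protease inhibitors, was treated in triplicate with fragment at 200 µM or vehicle for 3 h and then with Biotin-Ahx-Ub-VS at 0.5 µM final for 1 h. Labelled DUBs were NeutrAvidin-enriched, digested with LysC and trypsin, and run by diaPASEF LC-MS/MS. Spectronaut label-free quantities were global-median-normalised, and values are average log2 fragment/vehicle ratios by unpaired t-test on proteins with ≥2 unique peptides.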

The next assay has as its target T2, OTUD7B (UniProt Q6GQQ9).
T2 sequence (whole entry): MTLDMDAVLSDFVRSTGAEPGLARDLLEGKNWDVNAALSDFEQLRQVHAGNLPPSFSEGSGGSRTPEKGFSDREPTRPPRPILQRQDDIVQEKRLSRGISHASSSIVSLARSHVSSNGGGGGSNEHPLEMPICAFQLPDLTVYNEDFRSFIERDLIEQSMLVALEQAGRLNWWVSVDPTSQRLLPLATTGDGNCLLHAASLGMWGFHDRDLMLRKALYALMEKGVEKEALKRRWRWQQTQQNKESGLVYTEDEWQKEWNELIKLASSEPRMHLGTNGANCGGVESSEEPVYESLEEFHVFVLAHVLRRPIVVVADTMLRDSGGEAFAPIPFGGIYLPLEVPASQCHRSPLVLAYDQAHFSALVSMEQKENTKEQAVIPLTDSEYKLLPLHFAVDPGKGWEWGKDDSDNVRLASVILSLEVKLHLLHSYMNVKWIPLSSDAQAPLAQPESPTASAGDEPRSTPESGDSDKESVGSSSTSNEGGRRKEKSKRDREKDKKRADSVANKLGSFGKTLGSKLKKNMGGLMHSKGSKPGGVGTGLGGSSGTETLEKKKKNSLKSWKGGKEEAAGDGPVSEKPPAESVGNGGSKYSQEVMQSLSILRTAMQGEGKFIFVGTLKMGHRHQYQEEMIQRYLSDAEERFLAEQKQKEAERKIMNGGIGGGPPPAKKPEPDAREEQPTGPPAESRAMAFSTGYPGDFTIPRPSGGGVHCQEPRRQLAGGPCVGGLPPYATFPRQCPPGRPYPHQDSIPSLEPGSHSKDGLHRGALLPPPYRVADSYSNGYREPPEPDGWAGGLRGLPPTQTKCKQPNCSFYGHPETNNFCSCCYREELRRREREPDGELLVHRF
The method in brief:
as §1

A further assay has as its target PRPF8 (UniProt Q6P2Q9). The method in brief:
as §1

A further assay deals with T3, PSMD7 (UniProt P51665).
T3 sequence (whole entry): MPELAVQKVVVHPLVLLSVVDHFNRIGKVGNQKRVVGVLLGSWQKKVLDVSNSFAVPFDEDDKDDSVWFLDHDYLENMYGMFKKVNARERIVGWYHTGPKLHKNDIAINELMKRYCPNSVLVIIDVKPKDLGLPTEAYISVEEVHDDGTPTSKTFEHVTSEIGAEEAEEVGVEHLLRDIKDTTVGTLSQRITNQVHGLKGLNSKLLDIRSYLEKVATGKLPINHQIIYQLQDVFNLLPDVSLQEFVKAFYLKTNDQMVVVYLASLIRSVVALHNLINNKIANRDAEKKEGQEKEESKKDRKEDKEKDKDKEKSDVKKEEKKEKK
The method in brief:
as §1

The target in another assay is UCHL1 (UniProt P09936). The method in brief: as §1
Sequence of UCHL1 (P09936 whole entry, looked up): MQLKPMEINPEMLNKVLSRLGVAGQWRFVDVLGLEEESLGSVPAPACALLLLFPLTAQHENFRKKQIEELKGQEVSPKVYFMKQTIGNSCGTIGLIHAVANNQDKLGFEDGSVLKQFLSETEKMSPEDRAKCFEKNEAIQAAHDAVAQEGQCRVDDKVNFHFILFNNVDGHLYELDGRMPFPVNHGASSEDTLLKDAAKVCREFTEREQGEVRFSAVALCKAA
A further assay addresses T4, UCHL3 (UniProt P15374).
T4 sequence (whole entry): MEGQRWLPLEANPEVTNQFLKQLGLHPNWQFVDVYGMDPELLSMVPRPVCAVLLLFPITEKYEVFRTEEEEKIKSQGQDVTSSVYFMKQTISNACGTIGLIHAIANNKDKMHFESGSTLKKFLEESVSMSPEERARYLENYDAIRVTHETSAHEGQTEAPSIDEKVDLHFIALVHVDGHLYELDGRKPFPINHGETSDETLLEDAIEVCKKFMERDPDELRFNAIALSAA
The method in brief:
as §1

The next assay concerns the target T5, UCHL5 (UniProt Q9Y5K5).
T5 sequence (whole entry): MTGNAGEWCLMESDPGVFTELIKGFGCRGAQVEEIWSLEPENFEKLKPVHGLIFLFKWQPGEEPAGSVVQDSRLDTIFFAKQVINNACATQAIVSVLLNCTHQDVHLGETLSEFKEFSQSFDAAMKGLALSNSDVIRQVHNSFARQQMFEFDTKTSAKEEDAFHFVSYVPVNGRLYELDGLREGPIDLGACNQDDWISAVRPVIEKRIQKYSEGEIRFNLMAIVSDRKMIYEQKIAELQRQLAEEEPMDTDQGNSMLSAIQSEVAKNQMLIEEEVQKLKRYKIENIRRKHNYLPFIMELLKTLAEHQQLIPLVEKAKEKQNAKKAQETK
The method in brief: as §1

The target in the next assay is USP10 (UniProt Q14694). In short, it runs like this: as §1
Sequence of USP10 (Q14694 whole entry): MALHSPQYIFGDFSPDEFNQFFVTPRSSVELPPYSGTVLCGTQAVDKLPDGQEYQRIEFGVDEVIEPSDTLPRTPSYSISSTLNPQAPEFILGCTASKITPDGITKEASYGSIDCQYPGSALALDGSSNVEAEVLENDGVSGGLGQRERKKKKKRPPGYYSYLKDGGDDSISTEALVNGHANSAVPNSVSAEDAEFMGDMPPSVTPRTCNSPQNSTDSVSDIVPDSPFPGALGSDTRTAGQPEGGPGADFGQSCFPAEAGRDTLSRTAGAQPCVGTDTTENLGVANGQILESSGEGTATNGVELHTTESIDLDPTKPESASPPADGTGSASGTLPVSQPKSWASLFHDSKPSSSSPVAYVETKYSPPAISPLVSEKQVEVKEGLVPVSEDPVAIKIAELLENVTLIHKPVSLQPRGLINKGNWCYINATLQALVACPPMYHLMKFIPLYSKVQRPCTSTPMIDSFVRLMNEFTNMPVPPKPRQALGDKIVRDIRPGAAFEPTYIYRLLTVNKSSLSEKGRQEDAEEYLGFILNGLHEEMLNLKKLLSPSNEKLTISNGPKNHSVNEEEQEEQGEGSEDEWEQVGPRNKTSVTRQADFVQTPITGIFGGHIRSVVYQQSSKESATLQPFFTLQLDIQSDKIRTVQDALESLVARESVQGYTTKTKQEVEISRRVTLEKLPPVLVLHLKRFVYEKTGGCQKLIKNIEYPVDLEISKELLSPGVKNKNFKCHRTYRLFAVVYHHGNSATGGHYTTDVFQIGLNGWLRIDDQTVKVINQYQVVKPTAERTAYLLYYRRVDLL
The target in a further assay is T6, USP15 (UniProt Q9Y4E8).
T6 sequence (whole entry): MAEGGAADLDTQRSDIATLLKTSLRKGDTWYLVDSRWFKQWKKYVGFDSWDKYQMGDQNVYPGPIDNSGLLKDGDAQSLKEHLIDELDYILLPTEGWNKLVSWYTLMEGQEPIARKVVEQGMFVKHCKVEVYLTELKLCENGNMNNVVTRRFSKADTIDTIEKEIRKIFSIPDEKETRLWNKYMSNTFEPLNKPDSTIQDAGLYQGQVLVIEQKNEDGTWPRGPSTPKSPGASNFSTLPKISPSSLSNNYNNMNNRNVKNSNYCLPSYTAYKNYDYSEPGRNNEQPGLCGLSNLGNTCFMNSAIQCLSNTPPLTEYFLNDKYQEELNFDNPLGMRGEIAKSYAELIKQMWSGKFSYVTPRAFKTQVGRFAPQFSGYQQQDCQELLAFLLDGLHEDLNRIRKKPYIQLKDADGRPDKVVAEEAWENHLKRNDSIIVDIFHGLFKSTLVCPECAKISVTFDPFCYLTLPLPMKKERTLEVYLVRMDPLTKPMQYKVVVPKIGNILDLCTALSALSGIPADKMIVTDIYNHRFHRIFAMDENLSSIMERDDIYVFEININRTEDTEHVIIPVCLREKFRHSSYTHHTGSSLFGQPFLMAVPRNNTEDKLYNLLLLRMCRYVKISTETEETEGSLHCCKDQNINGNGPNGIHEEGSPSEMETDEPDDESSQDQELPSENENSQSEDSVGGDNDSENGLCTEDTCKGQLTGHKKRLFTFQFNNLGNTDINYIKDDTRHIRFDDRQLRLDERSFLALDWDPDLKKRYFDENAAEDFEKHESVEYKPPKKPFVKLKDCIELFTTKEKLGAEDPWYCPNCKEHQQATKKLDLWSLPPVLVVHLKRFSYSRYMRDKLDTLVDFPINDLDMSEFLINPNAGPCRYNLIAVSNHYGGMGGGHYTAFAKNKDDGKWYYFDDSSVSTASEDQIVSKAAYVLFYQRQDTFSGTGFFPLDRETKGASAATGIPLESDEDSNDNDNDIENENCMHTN
The method in brief: as §1

In a further assay the target is USP16 (UniProt Q9Y5T5). The method in brief: as §1
Sequence of USP16 (Q9Y5T5 whole entry, looked up): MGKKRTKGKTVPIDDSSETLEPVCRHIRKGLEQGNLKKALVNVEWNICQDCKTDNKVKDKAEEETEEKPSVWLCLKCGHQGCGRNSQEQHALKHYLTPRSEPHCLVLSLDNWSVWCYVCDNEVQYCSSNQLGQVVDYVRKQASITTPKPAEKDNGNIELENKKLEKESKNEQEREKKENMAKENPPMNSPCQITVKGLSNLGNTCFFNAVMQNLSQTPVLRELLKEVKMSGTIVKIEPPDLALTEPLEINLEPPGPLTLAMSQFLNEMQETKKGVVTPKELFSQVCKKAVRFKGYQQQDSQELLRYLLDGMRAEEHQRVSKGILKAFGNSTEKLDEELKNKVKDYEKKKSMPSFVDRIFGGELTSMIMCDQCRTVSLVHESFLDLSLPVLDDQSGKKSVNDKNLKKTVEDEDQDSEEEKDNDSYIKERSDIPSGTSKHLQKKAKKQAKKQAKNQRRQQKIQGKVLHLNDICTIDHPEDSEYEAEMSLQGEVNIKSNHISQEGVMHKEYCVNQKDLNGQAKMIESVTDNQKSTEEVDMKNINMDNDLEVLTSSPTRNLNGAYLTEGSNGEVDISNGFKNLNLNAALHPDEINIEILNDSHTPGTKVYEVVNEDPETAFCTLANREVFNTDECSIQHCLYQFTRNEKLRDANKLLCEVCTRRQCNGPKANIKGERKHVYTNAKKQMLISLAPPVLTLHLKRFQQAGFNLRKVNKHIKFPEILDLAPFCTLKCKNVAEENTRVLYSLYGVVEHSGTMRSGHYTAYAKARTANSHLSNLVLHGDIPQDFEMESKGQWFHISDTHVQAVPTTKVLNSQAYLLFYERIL

Unmarked numbers belong to inactive results.

For the compound `COc1ccc(Cl)cc1NC(=O)CCl`, the “log2 ratio of Biotin-Ahx-Ub-VS probe labelling” value in the assay with OTUD6B was -0.594; in the assay with OTUD7B, -1.29 (active); with PRPF8, -0.0117; with PSMD7 it was -0.241; with UCHL1 it was -1.01 (active); with UCHL3, -0.0348. Moreover, the “log2 ratio of Biotin-Ahx-Ub-VS probe labelling” value was -0.501 in the assay with UCHL5, -0.263 in the assay with USP10, -0.674 with USP15 and -0.286 with USP16.
